Common to all, as to assay: DAPPL (digital affinity profiling via proximity ligation, sequencing); 10 mM Tris-HCl pH 7.5, 50 mM NaCl, 1 mM DTT, 4% glycerol, room temperature, 30 min; GST-TFs on glutathione beads, 16-mer random dsDNA library, 0.1% formaldehyde crosslink after washing; high values mean tight binding
The target in one experiment is T1, FEV (Homo sapiens, UniProt Q99581 1-238).
T1 sequence: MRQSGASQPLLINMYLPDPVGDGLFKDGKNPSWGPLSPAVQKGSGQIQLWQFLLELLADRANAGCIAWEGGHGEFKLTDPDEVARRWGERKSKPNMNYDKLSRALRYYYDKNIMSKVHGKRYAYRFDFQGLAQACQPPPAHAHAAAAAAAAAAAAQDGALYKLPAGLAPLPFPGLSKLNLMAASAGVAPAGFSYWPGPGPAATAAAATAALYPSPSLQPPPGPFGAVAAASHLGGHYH
The settings on record: protein: recombinant; tags: N-terminal GST; dsDNA, one strand shown. The method, boiled down: (§1)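 Pools were built from human transcription factors expressed in yeast as GST fusions, captured on glutathione beads and DNA-barcoded, along with a tag-only sample. Incubation with 200 nmole of a 16-mer random double-stranded DNA library lasted 30 min at room temperature in Tris/NaCl/DTT/glycerol buffer, and was followed by washing, 0.1% formaldehyde crosslinking, proximity ligation, PCR amplification and Illumina NextSeq500 sequencing. Binding signal is the quotient of each hexamer's read frequency for a factor and its frequency for the tag-only sample.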

Another experiment deals with ETV5 (Homo sapiens, UniProt P41161 1-510). Conditions: protein: recombinant; tags: N-terminal GST; dsDNA, one strand shown. In short, it runs like this:
as §1

In the next experiment the target is HSF1 (Homo sapiens, UniProt Q00613 1-529). The settings on record: protein: recombinant; tags: N-terminal GST; chain copies: 3; dsDNA, one strand shown. In short, it runs like this:
as §1

The target of a further experiment is T2, SPIC (Homo sapiens, UniProt Q8N5J4 1-248).
T2 sequence: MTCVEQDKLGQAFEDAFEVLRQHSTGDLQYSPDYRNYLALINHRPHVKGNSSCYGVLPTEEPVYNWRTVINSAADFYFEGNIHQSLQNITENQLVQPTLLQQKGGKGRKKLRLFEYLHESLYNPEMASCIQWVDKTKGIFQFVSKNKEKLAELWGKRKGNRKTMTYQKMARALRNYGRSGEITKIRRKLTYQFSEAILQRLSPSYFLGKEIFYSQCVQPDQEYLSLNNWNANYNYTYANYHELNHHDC
The settings on record: protein: recombinant; tags: N-terminal GST; dsDNA, one strand shown. The method, boiled down: as §1

For the next experiment, the target named is ELF4 (Homo sapiens, UniProt Q99607 1-663). Conditions: protein: recombinant; tags: N-terminal GST; dsDNA, one strand shown. The method, boiled down:
as §1

A further experiment concerns the target T3, ELK4 (Homo sapiens, UniProt P28324-2 1-405).
T3 sequence: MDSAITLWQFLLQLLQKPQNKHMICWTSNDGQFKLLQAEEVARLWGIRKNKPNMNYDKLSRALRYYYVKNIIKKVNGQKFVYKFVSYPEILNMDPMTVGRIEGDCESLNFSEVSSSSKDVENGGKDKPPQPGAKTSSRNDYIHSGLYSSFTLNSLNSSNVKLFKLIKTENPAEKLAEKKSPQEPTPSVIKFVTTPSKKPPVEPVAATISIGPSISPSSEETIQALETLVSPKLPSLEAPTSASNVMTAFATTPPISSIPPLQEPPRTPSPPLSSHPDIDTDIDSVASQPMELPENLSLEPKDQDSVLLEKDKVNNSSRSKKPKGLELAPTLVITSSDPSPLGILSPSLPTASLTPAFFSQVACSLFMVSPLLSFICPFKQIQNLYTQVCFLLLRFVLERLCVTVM
The settings on record: protein: recombinant; tags: N-terminal GST; dsDNA, one strand shown. The method, boiled down:
as §1

The next experiment addresses T4, ETV2 (Homo sapiens, UniProt O00321 1-342).
T4 sequence: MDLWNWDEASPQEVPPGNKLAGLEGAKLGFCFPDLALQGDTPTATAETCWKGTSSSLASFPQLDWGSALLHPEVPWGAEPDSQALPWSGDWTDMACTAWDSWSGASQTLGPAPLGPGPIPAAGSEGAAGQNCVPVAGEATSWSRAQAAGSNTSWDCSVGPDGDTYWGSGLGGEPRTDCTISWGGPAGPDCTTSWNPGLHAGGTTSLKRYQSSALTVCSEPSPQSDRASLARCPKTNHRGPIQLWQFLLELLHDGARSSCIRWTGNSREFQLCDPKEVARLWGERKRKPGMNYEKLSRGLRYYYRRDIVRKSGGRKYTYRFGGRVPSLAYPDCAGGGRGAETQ
The settings on record: protein: recombinant; tags: N-terminal GST; dsDNA, one strand shown. The method, boiled down: as §1

The target in the next experiment is T5, ELF3 (Homo sapiens, UniProt P78545 1-371).
T5 sequence: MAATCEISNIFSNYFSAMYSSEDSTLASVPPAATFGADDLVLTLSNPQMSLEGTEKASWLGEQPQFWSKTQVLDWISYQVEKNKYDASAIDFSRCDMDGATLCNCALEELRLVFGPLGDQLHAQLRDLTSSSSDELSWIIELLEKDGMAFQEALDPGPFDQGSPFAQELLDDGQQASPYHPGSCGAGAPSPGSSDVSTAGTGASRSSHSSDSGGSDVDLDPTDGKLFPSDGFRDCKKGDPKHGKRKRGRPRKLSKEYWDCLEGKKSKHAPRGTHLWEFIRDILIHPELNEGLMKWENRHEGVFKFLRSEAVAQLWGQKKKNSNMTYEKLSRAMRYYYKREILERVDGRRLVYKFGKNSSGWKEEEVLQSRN
Conditions: protein: recombinant; tags: N-terminal GST; dsDNA, one strand shown. In short, it runs like this:
as §1

For the next experiment, the target named is CRX (Homo sapiens, UniProt O43186 1-299). Conditions: protein: recombinant; tags: N-terminal GST; dsDNA, one strand shown. The method, boiled down: as §1
Sequence of CRX (O43186 whole entry): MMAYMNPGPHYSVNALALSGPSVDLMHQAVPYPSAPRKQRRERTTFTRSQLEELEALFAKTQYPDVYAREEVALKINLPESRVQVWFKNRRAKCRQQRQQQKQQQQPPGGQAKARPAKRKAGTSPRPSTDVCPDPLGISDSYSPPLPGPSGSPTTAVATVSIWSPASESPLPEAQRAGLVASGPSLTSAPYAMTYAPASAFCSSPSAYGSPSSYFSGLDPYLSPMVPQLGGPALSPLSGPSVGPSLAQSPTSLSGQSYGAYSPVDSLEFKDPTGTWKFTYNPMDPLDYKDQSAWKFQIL
The target of another experiment is ETV1 (Homo sapiens, UniProt P50549 1-477). The settings on record: protein: recombinant; tags: N-terminal GST; dsDNA, one strand shown. The method, boiled down:
as §1

In the next experiment the target is T6, ERF (Homo sapiens, UniProt P50548 1-548).
T6 sequence: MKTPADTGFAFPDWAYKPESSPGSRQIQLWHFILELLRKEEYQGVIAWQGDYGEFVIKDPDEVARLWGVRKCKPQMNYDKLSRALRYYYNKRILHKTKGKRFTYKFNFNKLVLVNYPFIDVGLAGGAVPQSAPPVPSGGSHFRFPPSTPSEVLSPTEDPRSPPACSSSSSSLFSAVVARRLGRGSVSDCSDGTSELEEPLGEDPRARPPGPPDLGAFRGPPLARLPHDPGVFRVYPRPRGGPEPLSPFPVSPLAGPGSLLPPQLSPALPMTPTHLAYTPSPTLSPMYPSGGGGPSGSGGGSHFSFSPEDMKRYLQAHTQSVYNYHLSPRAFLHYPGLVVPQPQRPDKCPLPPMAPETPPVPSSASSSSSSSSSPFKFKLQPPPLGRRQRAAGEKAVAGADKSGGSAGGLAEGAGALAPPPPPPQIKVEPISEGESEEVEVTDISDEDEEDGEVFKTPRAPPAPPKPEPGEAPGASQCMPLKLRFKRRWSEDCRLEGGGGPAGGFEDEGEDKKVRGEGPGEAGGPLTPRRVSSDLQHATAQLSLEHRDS
Conditions: protein: recombinant; tags: N-terminal GST; dsDNA, one strand shown. In short, it runs like this:
as §1

The target of another experiment is T7, ETV3L (Homo sapiens, UniProt Q6ZN32 1-361).
T7 sequence: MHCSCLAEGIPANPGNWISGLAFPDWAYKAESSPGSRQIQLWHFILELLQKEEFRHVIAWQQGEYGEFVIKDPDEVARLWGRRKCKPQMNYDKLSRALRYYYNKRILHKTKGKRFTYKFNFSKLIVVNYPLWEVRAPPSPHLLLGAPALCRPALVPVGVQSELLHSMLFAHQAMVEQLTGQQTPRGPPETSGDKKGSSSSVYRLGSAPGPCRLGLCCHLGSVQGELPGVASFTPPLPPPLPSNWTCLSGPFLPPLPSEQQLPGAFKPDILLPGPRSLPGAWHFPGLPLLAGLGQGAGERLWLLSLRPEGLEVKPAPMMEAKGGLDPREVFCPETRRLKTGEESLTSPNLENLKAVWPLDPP
The settings on record: protein: recombinant; tags: N-terminal GST; dsDNA, one strand shown. The method, boiled down: as §1

Another experiment has as its target T8, ETS2 (Homo sapiens, UniProt P15036 1-469).
T8 sequence: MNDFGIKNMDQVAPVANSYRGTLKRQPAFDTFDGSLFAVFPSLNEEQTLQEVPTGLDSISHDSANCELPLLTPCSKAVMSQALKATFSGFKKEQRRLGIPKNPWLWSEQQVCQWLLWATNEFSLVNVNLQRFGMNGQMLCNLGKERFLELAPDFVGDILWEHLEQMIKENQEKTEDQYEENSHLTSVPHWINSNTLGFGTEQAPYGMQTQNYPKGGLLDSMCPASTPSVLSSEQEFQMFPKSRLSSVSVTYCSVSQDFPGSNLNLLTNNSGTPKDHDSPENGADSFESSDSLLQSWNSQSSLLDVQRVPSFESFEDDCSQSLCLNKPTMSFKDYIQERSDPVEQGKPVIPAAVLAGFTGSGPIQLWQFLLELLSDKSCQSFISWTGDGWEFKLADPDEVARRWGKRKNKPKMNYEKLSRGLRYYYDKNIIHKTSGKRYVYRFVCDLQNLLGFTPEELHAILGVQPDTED
The settings on record: protein: recombinant; tags: N-terminal GST; dsDNA, one strand shown. The method, boiled down: as §1

A further experiment concerns the target T9, SPDEF (Homo sapiens, UniProt O95238 1-335).
T9 sequence: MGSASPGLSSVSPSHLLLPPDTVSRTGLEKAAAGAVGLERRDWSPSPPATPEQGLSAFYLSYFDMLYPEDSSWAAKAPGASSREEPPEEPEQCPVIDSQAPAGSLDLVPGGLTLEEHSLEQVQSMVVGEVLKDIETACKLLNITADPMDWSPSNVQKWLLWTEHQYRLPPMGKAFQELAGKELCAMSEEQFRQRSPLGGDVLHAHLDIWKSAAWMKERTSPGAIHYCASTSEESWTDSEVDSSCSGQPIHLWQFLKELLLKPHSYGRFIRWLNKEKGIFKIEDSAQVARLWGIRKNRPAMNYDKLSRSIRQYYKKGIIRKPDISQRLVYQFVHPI
The settings on record: protein: recombinant; tags: N-terminal GST; dsDNA, one strand shown. The method, boiled down:
as §1

The target in the next experiment is T10, ETV7 (Homo sapiens, UniProt Q9Y603 1-341).
T10 sequence: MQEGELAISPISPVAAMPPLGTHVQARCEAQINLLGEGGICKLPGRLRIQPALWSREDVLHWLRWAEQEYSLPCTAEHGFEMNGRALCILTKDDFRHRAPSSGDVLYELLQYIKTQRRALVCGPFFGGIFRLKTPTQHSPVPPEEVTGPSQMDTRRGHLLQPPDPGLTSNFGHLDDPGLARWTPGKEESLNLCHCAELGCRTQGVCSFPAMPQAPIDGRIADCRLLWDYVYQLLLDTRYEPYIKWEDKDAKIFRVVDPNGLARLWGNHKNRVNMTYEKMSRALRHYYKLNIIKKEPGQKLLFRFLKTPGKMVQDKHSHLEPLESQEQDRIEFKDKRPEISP
Conditions: protein: recombinant; tags: N-terminal GST; dsDNA, one strand shown. The method, boiled down:
as §1

The target of a further experiment is T11, ELF5 (Homo sapiens, UniProt Q9UKW6-2 1-255).
T11 sequence: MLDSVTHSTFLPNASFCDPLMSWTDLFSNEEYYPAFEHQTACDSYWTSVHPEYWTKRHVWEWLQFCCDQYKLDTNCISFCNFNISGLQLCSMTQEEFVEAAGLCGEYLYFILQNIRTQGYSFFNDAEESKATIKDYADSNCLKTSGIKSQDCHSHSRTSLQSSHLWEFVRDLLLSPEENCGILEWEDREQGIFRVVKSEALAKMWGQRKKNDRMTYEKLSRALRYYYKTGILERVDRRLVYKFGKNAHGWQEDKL
The settings on record: protein: recombinant; tags: N-terminal GST; dsDNA, one strand shown. The method, boiled down:
as §1

The target of a further experiment is T12, ETV3 (Homo sapiens, UniProt P41162-2 1-143).
T12 sequence: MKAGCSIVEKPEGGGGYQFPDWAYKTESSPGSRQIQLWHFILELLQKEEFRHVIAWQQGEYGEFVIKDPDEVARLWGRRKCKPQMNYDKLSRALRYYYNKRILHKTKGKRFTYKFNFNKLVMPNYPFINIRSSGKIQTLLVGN
Conditions: protein: recombinant; tags: N-terminal GST; dsDNA, one strand shown. In short, it runs like this: as §1

The target in a further experiment is ETV6 (Homo sapiens, UniProt P41212 1-452). The settings on record: protein: recombinant; tags: N-terminal GST; dsDNA, one strand shown. The method, boiled down: as §1
Sequence of ETV6 (P41212 whole entry): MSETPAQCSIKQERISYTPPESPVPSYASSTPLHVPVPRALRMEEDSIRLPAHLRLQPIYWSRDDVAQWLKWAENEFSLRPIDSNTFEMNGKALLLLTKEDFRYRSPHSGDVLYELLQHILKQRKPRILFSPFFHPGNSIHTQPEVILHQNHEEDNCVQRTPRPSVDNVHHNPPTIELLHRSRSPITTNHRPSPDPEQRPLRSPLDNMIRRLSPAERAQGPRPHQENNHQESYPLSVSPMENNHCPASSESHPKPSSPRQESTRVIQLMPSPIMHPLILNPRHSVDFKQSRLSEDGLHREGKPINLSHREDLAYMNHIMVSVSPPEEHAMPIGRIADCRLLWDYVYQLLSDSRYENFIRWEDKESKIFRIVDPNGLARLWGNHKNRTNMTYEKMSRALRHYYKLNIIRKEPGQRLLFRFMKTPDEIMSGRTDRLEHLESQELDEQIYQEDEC

This passage reports binding signal results from article PMC7862700, “An all-to-all approach to the identification of sequence-specific readers for epigenetic DNA modifications on cytosine”.

Sequence of ETV1 (P50549 whole entry): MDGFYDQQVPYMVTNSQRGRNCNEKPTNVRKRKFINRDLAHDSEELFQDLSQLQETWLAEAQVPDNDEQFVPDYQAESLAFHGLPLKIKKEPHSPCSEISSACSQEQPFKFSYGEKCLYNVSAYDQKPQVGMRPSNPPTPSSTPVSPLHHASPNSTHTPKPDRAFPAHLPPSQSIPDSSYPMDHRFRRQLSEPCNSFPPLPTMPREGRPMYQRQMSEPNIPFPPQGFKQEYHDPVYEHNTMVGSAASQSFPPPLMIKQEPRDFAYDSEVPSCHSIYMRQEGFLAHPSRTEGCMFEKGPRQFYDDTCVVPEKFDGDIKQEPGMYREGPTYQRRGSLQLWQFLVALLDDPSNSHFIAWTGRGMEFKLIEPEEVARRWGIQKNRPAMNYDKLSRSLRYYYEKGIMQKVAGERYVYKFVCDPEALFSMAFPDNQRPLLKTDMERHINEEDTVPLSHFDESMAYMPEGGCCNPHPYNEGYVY
Sequence of ETV5 (P41161 whole entry): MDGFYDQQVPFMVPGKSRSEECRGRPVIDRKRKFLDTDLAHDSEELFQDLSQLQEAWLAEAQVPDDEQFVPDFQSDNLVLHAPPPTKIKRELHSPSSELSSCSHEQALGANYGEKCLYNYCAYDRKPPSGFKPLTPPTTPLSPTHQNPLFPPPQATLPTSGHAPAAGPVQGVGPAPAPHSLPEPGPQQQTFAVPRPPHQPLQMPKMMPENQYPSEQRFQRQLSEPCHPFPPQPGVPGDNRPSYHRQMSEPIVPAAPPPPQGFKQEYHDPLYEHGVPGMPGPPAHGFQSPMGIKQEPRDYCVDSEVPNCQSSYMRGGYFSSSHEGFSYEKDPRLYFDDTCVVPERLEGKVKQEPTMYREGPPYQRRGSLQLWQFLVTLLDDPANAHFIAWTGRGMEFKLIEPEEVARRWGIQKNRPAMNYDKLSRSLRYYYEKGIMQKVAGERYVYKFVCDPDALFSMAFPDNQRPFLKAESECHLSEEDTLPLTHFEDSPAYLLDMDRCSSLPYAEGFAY
Sequence of HSF1 (Q00613 whole entry): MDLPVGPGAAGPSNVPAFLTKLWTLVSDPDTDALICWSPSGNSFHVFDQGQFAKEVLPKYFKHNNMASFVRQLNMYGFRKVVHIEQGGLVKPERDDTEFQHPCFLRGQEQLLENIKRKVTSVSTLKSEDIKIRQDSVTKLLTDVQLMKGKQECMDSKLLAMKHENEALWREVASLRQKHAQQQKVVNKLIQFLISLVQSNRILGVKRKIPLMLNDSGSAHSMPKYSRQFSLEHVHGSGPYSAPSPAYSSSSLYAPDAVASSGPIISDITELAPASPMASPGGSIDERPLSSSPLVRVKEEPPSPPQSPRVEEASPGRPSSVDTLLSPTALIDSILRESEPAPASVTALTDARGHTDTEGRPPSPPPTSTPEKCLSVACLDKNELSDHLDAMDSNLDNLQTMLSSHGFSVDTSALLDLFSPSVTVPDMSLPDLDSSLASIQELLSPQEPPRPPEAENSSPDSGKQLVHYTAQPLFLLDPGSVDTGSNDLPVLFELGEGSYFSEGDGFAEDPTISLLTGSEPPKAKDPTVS
Sequence of ELF4 (Q99607 whole entry): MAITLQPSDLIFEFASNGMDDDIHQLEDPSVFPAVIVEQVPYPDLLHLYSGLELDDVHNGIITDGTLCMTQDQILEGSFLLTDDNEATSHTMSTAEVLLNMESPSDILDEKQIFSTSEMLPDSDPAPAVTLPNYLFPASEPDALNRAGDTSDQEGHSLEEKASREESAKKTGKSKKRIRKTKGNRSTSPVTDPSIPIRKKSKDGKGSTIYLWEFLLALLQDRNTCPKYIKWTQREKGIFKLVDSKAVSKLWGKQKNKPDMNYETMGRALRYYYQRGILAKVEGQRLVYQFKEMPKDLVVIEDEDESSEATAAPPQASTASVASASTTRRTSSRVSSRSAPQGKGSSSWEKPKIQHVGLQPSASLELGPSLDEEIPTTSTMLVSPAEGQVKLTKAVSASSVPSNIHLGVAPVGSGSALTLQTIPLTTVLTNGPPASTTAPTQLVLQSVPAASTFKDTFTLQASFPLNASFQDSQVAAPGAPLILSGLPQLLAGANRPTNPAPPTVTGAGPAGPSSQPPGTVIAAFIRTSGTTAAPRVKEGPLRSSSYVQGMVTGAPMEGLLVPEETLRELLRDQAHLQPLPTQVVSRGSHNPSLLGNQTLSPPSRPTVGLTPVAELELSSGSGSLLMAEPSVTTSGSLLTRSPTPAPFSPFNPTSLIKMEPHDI

Take CCAAAA: the binding signal with FEV is 1.2 fold enrichment (6-mer frequency, TF over GST control); with ETV5, 1.19 fold enrichment (6-mer frequency, TF over GST control); with HSF1, 1.17 fold enrichment (6-mer frequency, TF over GST control); with SPIC, 1.05 fold enrichment (6-mer frequency, TF over GST control); in the experiment with ELF4, 1.19 fold enrichment (6-mer frequency, TF over GST control); with ELK4 it was 1.05 fold enrichment (6-mer frequency, TF over GST control). Also, the binding signal is 1.28 fold enrichment (6-mer frequency, TF over GST control) in the experiment with ETV2; 1.03 fold enrichment (6-mer frequency, TF over GST control) in the experiment with ELF3; 1.06 fold enrichment (6-mer frequency, TF over GST control) in the experiment with CRX; 1.18 fold enrichment (6-mer frequency, TF over GST control) in the experiment with ETV1; 1.16 fold enrichment (6-mer frequency, TF over GST control) in the experiment with ERF; 1.1 fold enrichment (6-mer frequency, TF over GST control) with ETV3L. Further, the binding signal in the experiment with ETS2 was 1.11 fold enrichment (6-mer frequency, TF over GST control); with SPDEF it was 1.11 fold enrichment (6-mer frequency, TF over GST control); with ETV7, 1.11 fold enrichment (6-mer frequency, TF over GST control); with ELF5 it was 1.11 fold enrichment (6-mer frequency, TF over GST control); with ETV3 it was 1.15 fold enrichment (6-mer frequency, TF over GST control); in the experiment with ETV6 it was 1.2 fold enrichment (6-mer frequency, TF over GST control).
